From the supplement of paper PMC10849652
About 7,900 targets were measured; listed, in parts, are those with a hit and a random draw of the rest. About 0.6% of all pairs of compound and target were hits.

How the values were obtained:
Assay in all cases: log2 fold change, soluble protein after heating vs DMSO (PISA); higher = thermal stabilisation; K562 cells, 10 uM, 30 min; active = over 0.2 and 3.5 SD of the protein, either way, in both replicates (recomputed)
bafetinib = compound: Cc1ccc(NC(=O)c2ccc(CN3CC[C@H](N(C)C)C3)c(C(F)(F)F)c2)cc1Nc1nccc(-c2cncnc2)n1 [bafetinib]
How it was run: (§1)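 K562 cells at 2×10^6 cells/mL were given 10 μM compound for 30 min. Aliquots then went through 3 min of heating across 48°C-58°C, were pooled, and were extracted in PBS with 0.5% NP-40 at 4°C, and the supernatant after 21,000xg for 90 min was quantified by TMTpro 16plex LC-MS/MS with channel sums equalised. Thermal stability relative to control samples, from duplicates, is given as log2 fold change.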

[1] = compound: Cc1cccc(CC(=O)N2CCc3c2ccc(-c2cn(C)c4ncnc(N)c24)c3F)n1
How it was run: as §1

nilotinib = compound: Cc1cn(-c2cc(NC(=O)c3ccc(C)c(Nc4nccc(-c5cccnc5)n4)c3)cc(C(F)(F)F)c2)cn1 [nilotinib]
How it was run: as §1

[2] = compound: Cc1nc(Nc2n[nH]c3c2CN(C(=O)N[C@H](CN(C)C)c2ccccc2)C3(C)C)c2sccc2n1
How it was run: as §1

dasatinib = compound: Cc1nc(Nc2ncc(C(=O)Nc3c(C)cccc3Cl)s2)cc(N2CCN(CCO)CC2)n1 [dasatinib]
How it was run: as §1

[3] = compound: Cc1ncc(-c2ccnc(Nc3ccc(S(C)(=O)=O)cc3)n2)n1C(C)C
How it was run: as §1

[4] = compound: Cn1cc(-c2ccc3c(c2)CCN3C(=O)Cc2cccc(C(F)(F)F)c2)c2c(N)ncnc21
How it was run: as §1

[5] = compound: Cn1cc(-c2ccc3nnc(C(F)(F)c4ccc5ncccc5c4)n3n2)cn1
How it was run: as §1

tipifarnib = compound: Cn1cncc1[C@@](N)(c1ccc(Cl)cc1)c1ccc2c(c1)c(-c1cccc(Cl)c1)cc(=O)n2C [tipifarnib]
How it was run: as §1

mubritinib = compound: FC(F)(F)c1ccc(/C=C/c2nc(COc3ccc(CCCCn4ccnn4)cc3)co2)cc1 [mubritinib]
How it was run: as §1

[6] = compound: NC(=O)Nc1cc(-c2cccc(F)c2)sc1C(=O)N[C@H]1CCCNC1
How it was run: as §1

[7] = compound: NC(=O)c1cnc(N[C@@H]2CCCC[C@@H]2N)nc1Nc1cccc(-n2nccn2)c1
How it was run: as §1

[8] = compound: NC1(c2ccc(-c3nc4ccn5c(=O)[nH]nc5c4cc3-c3ccccc3)cc2)CCC1
How it was run: as §1

[9] = compound: NCC(=O)Nc1ccc(-n2nc(C(F)(F)F)cc2-c2ccc3c(ccc4ccccc43)c2)cc1
How it was run: as §1

entinostat = compound: Nc1ccccc1NC(=O)c1ccc(CNC(=O)OCc2cccnc2)cc1 [entinostat]
How it was run: as §1

vorinostat = compound: O=C(CCCCCCC(=O)Nc1ccccc1)NO [vorinostat]
How it was run: as §1

citarinostat = compound: O=C(CCCCCCNC(=O)c1cnc(N(c2ccccc2)c2ccccc2Cl)nc1)NO [citarinostat]
How it was run: as §1

silmitasertib = compound: O=C(O)c1ccc2c(c1)nc(Nc1cccc(Cl)c1)c1ccncc12 [silmitasertib]
How it was run: as §1

[10] = compound: O=C1NC(=O)C(c2cnc3ccccn23)=C1c1cn2c3c(cc(F)cc13)CN(C(=O)N1CCCCC1)CC2
How it was run: as §1

[11] = compound: c1cc(OCCN2CCCCC2)cc(-c2n[nH]c3ccc(-c4nnc[nH]4)cc23)c1
How it was run: as §1

Measured: log2 fold change

DNAJC19 (UniProt Q96DA6)
Sequence of UniProt Q96DA6 (Q96DA6 whole entry, looked up): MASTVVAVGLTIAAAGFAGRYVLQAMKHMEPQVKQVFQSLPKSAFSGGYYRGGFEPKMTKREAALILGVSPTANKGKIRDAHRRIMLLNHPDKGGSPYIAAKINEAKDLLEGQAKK
inactive: bafetinib -0.123 | [1] 0.003 | nilotinib 0.025 | [2] 0.002 | dasatinib -0.003 | [3] -0.005 | [4] 0.012 | [5] 0.022 | tipifarnib 0.012 | mubritinib 0.001 | [6] -0.014 | [7] 0.004 | [8] -0.017 | [9] -0.006 | entinostat 0.004 | vorinostat -0.03 | citarinostat 0.024 | silmitasertib -0.018 | [10] 0.01 | [11] -0.015

DUS2 (UniProt Q9NX74)
Sequence of UniProt Q9NX74 (Q9NX74 whole entry, looked up): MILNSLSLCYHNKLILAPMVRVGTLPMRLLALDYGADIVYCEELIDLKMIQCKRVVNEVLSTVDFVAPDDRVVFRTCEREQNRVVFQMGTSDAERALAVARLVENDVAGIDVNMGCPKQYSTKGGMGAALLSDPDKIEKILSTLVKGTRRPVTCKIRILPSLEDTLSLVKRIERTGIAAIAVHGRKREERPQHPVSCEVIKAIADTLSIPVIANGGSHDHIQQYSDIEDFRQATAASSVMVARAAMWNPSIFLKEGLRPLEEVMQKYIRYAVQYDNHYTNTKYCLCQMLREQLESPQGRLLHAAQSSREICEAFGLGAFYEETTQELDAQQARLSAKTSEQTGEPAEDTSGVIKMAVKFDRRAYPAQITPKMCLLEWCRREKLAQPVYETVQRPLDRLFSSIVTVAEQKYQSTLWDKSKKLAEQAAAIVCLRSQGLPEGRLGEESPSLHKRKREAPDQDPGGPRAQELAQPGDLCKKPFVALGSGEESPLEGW
inactive: bafetinib -0.017 | [1] -0.025 | nilotinib -0.243 | [2] -0.032 | dasatinib -0.07 | [3] 0.014 | [4] -0.072 | [5] 0.01 | tipifarnib 0.094 | mubritinib 0.045 | [6] 0.051 | [7] -0.066 | [8] -0.091 | [9] -0.004 | entinostat 0.008 | vorinostat 0.041 | citarinostat 0.124 | silmitasertib 0.092 | [11] 0.038
active: [10] -0.424

ELOVL5 isoform 2 (UniProt Q9NYP7)
inactive: bafetinib -0.166 | [1] 0.124 | nilotinib -0.182 | [2] 0.021 | dasatinib -0.147 | [3] -0.054 | [4] 0.063 | [5] 0.011 | tipifarnib -0.204 | mubritinib 0.068 | [6] -0.07 | [7] 0.001 | [8] -0.194 | [9] -0.065 | entinostat 0.056 | vorinostat 0.062 | citarinostat 0 | silmitasertib 0.098 | [10] 0.035 | [11] -0.158

DCUN1D1 (UniProt Q96GG9)
inactive: bafetinib -0.083 | [1] 0.026 | nilotinib -0.025 | [2] -0.018 | dasatinib -0.047 | [3] 0 | [4] 0.008 | [5] 0.03 | tipifarnib -0.059 | mubritinib 0.015 | [6] -0.024 | [7] -0.048 | [8] -0.102 | [9] -0.01 | entinostat 0.016 | vorinostat 0.002 | citarinostat 0.054 | silmitasertib 0.002 | [10] -0.098 | [11] -0.02

DHRS1 (UniProt Q96LJ7)
Sequence of UniProt Q96LJ7 (Q96LJ7 whole entry, looked up): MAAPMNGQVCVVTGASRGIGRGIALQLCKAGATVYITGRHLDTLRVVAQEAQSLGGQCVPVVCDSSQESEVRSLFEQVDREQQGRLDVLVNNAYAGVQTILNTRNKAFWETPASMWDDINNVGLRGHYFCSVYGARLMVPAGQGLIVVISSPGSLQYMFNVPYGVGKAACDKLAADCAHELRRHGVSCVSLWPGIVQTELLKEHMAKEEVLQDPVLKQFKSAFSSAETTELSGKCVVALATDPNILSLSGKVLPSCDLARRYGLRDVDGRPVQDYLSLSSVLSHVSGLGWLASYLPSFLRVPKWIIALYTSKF
inactive: bafetinib 0.352 | [1] 0.316 | nilotinib 0.638 | [2] -0.076 | dasatinib 0.02 | [3] -0.14 | [5] -0.106 | tipifarnib 0.717 | mubritinib 0.178 | [6] -0.118 | [7] -0.047 | [8] 0.184 | [9] 0.095 | entinostat -0.082 | vorinostat -0.098 | citarinostat -0.237 | silmitasertib 0 | [11] 0.291
active: [4] 1.1 | [10] 0.834

DYNC1I2 isoform 5 (UniProt Q13409)
inactive: bafetinib -0.071 | [1] -0.018 | nilotinib 0.015 | [2] 0.002 | dasatinib -0.012 | [3] 0.011 | [4] 0.003 | [5] -0.008 | tipifarnib -0.038 | mubritinib 0.046 | [6] -0.021 | [7] -0.016 | [8] -0.023 | [9] 0.059 | entinostat -0.018 | vorinostat -0.044 | citarinostat 0.015 | silmitasertib 0.004 | [10] -0.012 | [11] 0.004

DCTN1 isoform 4 (UniProt Q14203)
Sequence of UniProt Q14203 (Q14203 whole entry, looked up): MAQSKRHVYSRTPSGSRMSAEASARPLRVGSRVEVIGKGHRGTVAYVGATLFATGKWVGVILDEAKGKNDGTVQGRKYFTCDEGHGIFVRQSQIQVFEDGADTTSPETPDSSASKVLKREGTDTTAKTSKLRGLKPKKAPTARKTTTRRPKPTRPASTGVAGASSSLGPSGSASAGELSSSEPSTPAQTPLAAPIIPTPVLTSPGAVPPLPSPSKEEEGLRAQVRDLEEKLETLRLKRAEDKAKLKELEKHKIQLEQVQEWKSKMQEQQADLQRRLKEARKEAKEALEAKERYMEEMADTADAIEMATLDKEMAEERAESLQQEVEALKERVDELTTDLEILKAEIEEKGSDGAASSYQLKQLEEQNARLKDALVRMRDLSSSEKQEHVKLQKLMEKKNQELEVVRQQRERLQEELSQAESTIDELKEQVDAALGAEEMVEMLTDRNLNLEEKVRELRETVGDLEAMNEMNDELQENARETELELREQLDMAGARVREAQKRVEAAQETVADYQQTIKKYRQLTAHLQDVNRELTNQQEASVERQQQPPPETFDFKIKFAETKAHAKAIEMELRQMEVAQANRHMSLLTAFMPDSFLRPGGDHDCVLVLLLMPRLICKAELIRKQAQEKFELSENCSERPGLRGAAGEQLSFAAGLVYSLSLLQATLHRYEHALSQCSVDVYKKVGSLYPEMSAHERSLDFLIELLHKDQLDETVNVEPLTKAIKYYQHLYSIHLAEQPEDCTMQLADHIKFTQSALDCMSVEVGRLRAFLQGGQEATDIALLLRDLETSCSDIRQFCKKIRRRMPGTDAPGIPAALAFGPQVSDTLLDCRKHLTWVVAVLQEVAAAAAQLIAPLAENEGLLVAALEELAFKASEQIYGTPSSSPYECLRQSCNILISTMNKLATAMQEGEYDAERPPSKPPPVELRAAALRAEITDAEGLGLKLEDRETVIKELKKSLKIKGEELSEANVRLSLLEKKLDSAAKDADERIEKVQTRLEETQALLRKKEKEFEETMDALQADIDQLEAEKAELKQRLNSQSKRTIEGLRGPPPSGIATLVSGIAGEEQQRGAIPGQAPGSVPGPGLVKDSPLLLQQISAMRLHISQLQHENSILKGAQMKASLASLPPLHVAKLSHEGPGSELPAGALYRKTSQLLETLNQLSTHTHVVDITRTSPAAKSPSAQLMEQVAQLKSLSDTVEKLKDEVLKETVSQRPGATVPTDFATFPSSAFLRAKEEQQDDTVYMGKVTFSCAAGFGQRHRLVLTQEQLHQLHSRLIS
inactive: bafetinib 0.057 | [1] 0.037 | nilotinib -0.052 | [2] -0.052 | dasatinib -0.256 | [3] -0.018 | [4] 0.003 | [5] -0.015 | tipifarnib -0.054 | mubritinib 0.038 | [6] 0.002 | [7] -0.052 | [8] -0.033 | [9] 0.019 | entinostat 0.049 | vorinostat 0.029 | citarinostat 0.007 | silmitasertib 0.046 | [10] 0.081 | [11] -0.089

DBR1 (UniProt Q9UK59)
inactive: bafetinib -0.001 | [1] 0.02 | nilotinib -0.023 | [2] 0.05 | dasatinib 0.06 | [3] -0.009 | [4] 0.021 | [5] -0.067 | tipifarnib 0.03 | mubritinib -0.002 | [6] 0.002 | [7] -0.017 | [8] -0.002 | [9] 0.052 | entinostat -0.023 | citarinostat 0.014 | silmitasertib -0.012 | [10] -0.004 | [11] -0.072
active: vorinostat -0.215

ERLIN2 (UniProt O94905)
inactive: bafetinib 0.039 | [1] 0.032 | nilotinib -0.107 | [2] 0.012 | dasatinib -0.023 | [3] 0.023 | [4] -0.104 | [5] 0 | tipifarnib 0.024 | mubritinib -0.049 | [6] 0.04 | [7] -0.047 | [8] -0.01 | [9] -0.062 | entinostat 0.032 | vorinostat 0.048 | citarinostat 0.011 | silmitasertib 0.002 | [10] 0.069 | [11] -0.044

DHX40 (UniProt Q8IX18)
Sequence of UniProt Q8IX18 (Q8IX18 whole entry, looked up): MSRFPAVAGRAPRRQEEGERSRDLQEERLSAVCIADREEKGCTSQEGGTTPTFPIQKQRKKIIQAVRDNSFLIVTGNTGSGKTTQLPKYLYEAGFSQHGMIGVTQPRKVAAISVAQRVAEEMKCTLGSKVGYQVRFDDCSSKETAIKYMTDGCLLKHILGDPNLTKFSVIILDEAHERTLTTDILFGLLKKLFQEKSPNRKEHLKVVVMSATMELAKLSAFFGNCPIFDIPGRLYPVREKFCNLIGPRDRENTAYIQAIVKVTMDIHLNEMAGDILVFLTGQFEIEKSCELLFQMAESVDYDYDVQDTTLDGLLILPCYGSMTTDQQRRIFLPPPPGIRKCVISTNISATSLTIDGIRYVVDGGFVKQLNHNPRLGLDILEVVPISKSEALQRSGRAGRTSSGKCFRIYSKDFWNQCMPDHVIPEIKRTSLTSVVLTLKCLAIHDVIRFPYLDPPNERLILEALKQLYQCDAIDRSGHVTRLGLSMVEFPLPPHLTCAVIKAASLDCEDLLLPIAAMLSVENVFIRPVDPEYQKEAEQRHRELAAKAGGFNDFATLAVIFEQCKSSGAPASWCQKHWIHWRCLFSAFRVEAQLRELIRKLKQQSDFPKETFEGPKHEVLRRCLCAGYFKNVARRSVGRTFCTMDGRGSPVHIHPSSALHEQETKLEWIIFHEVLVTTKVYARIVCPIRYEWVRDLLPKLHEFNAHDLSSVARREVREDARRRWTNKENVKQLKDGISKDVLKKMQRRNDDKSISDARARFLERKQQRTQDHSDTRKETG
active: [2] -0.289
inactive: bafetinib -0.033 | [1] 0.038 | nilotinib -0.052 | dasatinib -0.229 | [3] 0.118 | [4] 0.103 | [5] 0.035 | tipifarnib 0.017 | mubritinib 0.084 | [6] -0.093 | [7] -0.036 | [8] -0.157 | [9] -0.042 | entinostat -0.004 | vorinostat -0.097 | citarinostat 0.081 | silmitasertib -0.027 | [10] -0.116 | [11] -0.04

EEF1AKNMT (UniProt Q8N6R0)
Sequence of UniProt Q8N6R0 (Q8N6R0 whole entry, looked up): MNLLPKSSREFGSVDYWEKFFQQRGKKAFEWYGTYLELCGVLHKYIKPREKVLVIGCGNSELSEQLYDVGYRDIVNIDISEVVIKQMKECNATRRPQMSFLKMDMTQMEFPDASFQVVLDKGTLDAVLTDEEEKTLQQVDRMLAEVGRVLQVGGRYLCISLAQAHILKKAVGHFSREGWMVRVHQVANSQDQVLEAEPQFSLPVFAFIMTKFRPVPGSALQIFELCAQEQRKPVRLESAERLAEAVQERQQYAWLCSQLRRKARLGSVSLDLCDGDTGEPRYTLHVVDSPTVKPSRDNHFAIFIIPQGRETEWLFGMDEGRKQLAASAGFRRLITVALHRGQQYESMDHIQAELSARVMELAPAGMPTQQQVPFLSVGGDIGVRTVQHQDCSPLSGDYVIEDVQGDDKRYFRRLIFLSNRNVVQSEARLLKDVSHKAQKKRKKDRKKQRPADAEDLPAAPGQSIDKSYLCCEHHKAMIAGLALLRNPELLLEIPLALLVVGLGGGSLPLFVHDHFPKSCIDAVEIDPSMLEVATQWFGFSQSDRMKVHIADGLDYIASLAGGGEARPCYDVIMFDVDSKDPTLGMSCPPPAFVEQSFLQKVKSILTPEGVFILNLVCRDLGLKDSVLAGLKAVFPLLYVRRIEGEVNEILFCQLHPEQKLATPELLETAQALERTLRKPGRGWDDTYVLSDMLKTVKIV
inactive: bafetinib 0.067 | [1] -0.008 | nilotinib -0.02 | [2] -0.062 | dasatinib -0.118 | [3] 0.084 | [4] -0.031 | [5] 0.003 | tipifarnib -0.154 | mubritinib 0.089 | [6] -0.025 | [7] -0.061 | [8] -0.109 | [9] -0.017 | entinostat 0.038 | vorinostat 0.161 | citarinostat -0.002 | silmitasertib 0.059 | [10] 0.055 | [11] 0.031

EIF2AK3 (UniProt Q9NZJ5)
Sequence of UniProt Q9NZJ5 (Q9NZJ5 whole entry, looked up): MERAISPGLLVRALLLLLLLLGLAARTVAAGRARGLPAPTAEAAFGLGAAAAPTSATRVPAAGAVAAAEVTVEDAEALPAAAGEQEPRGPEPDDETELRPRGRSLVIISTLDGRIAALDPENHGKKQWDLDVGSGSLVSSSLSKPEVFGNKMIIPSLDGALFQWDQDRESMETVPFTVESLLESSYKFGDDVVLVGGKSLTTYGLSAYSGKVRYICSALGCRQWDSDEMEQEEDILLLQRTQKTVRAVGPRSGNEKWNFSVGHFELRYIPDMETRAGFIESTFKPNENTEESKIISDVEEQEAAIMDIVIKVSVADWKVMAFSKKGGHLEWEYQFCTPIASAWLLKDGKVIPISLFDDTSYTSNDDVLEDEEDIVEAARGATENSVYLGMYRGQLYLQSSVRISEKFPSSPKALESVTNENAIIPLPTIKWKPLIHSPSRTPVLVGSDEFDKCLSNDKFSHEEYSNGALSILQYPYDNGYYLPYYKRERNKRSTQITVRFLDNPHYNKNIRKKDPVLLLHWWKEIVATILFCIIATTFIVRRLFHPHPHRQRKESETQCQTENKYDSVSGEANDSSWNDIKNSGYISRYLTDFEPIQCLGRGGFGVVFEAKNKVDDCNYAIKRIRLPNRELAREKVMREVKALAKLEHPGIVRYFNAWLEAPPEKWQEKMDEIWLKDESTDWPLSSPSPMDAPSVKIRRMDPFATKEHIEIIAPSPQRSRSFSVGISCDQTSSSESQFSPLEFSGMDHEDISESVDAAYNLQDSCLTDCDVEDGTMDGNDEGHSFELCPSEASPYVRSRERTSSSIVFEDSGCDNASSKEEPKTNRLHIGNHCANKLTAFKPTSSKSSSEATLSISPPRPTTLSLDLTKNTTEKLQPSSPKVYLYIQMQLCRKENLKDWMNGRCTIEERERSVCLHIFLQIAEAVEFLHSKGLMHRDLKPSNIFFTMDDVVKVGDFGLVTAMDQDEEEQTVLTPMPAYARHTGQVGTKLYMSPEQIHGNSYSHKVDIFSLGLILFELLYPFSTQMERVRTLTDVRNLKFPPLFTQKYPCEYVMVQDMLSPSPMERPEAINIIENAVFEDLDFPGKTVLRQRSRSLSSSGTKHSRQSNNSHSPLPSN
inactive: bafetinib 0.082 | [1] 0.535 | nilotinib -0.201 | [2] -0.072 | dasatinib -0.017 | [3] -0.067 | tipifarnib -0.057 | mubritinib 0.019 | [7] 0.056 | [8] -0.211 | vorinostat -0.02 | citarinostat -0.039 | silmitasertib -0.085 | [10] 0.127 | [11] 0.097
active: [4] 0.845
